# Results taken from PubChem BioAssay (NCATS).
# Several values for one entry are separate records, joined by “and”; a condition that tells them apart may be missing. Identical values can stand only once. Results filed as inconclusive are left out. Entries that show only a call come without a potency. Where a structure was tested more than once in an assay, its records may differ in their call. Activity calls are given as the source filed them. Unless noted, the call rests on the fitted dose curve; in most records, active means well fitted curve in the direction sought with a large enough effect; inconclusive means small, poorly fitted or top-dose-only effect, or another doubt; inactive means no such curve, though single readings can be large; an effect the other way counts as inactive or inconclusive. Peptide text beside a SMILES is read from it.
# Legend:
# [1] = Cellular Toxicity (caspase-3) HepG2 (AID 654);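 further: cells exposed to compound for 16 hours before reading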
# Procedure, shortened: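 Luminescent Caspase-Glo 3/7 readout after 16 hr compound exposure of human hepatocellular carcinoma HepG2 cells at 37 °C; qHTS concentration-response, normalized DMSO = 0%, 100 uM tamoxifen = 100%; AC50 by standard Hill equation.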
# [2] = Cellular Toxicity (caspase-3) Jurkat (AID 655);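 further: cells exposed to compound for 16 h at 37 °C before reading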
# Procedure, shortened: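 Luminescent caspase-3/7 readout (aminoluciferin substrate cleavage) in human T-cell leukemia Jurkat cells after 16 hr compound exposure. Concentration-response normalized to DMSO and 100 uM tamoxifen; AC50 by standard Hill equation.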
# [3] = Cellular Toxicity (caspase-3) HUV-EC-C (AID 656)
# Procedure, shortened: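 Luminescent caspase-3/7 activation (aminoluciferin substrate cleavage) in HUV-EC-C cells after 16 hr compound exposure, 37°C. Signal normalized to DMSO basal and 100 uM tamoxifen as 100%; AC50 from concentration-response fitted with the Hill equation.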
# [4] = Cellular Toxicity (caspase-3) SHSY5Y (AID 657);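 further: cells exposed to compound for 16 hours at 37 °C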
# Procedure, shortened: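 Luminescent caspase-3/7 readout (aminoluciferin release) in SH-SY5Y cells after 16 h compound exposure in complete medium. Activity scaled between DMSO basal and 10 uM staurosporine as 100%; concentration-response fitted to Hill equation for AC50.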
# [5] = Cellular Toxicity (caspase-3) BJ (AID 658);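 further: cells exposed to compound for 16 hours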
# Procedure, shortened: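 Plated BJ cells (1000/well) rested 5 hr, received compound for 16 hr at 37 °C, then Caspase-Glo 3/7 reagent for 1 hr at room temperature before luminescence reading.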
# [6] = Cellular Toxicity (caspase-3) MRC-5 (AID 659)
# Procedure, shortened: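 Apoptosis readout in MRC-5 cells: luciferase light generated after caspase 3/7 cleaves a peptide-aminoluciferin substrate, measured post 16 hr compound incubation at 37 °C.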
# [7] = Cellular Toxicity (caspase-3) Mesangial (AID 660);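 further: combined caspase 3 and 7 activity read by Caspase-Glo luminescence; cells exposed to compound for 16 h before the caspase read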
# Procedure, shortened: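 Luminescent Caspase-Glo 3/7 readout (aminoluciferin substrate cleavage, 20 min RT) after 16 h compound exposure at 37 °C of normal human mesangial cells. Signal increase normalized between DMSO basal and 100 uM tamoxifen; Hill-equation AC50.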
# [8] = Cellular Toxicity (caspase-3) SK-N-SH (AID 661);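 further: cells exposed to compound for 16 hours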
# Procedure, shortened: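 Luminescent Caspase-Glo 3/7 read-out after 16 hr compound exposure of SK-N-SH neuroblastoma cells at 37 °C. Signal increase normalized to DMSO (basal) and 10 uM staurosporine (100%); AC50 from Hill equation fits of qHTS concentration-response data.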
# [9] = Cellular Toxicity (caspase-3) Hek293 (AID 664); conditions: HEK293 caspase-3 activation, DMSO = 0%, 100 µM tamoxifen = 100%; at 92.2 µM (top of the series);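 further: cells exposed to compound for 16 h at 37 °C before readout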
# Procedure, shortened: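 Luminescent Caspase-Glo 3/7 readout (aminoluciferin release) in HEK293 cells after 16 h compound treatment, 37 °C. Normalization: DMSO = basal, 100 uM tamoxifen = 100% stimulation. Concentration-response fitted with standard Hill equation for AC50.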
# [10] = Cellular Toxicity (caspase-3) N2a (AID 665);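 further: compound exposure lasted 16 h at 37 °C before readout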
# Procedure, shortened: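 Luminescent Caspase-Glo 3/7 readout in N2a mouse neuroblastoma cells after 16 h compound exposure at 37 °C. Signal scaled to DMSO (basal) and 10 uM staurosporine (100%). Concentration-response fitted with Hill equation for AC50.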
# [11] = Cellular Toxicity (caspase-3) Renal Proximal Tubule (AID 667);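 further: cells exposed to compound for 16 hours at 37 °C before detection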
# Procedure, shortened: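 Luminescent caspase 3/7 signal from peptide-aminoluciferin cleavage measures apoptosis in freshly isolated rat kidney proximal tubule cells after 16 h compound exposure. Concentration-response data are normalized to DMSO and 10 uM staurosporine, and AC50 values come from Hill equation fits.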
# [12] = target: Cytochrome P450 3A4 (Homo sapiens) (UniProt P08684); assay: qHTS Assay for Inhibitors and Substrates of Cytochrome P450 3A4 (AID 884); further: nearly all actives have a fitted effect of over 50% in size; further: potency means the concentration at half of the fitted maximal effect
# Procedure, shortened: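 Luminescent readout of luciferin produced by CYP3A4 (20 nM) dealkylation of Luciferin-PPXE, 25 uM (its KM). NADPH-driven reaction ran 60 min at RT after 10 min compound preincubation; data scaled to 57 uM ketoconazole as 100% inhibition.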
# [13] = target: Guanine nucleotide-binding protein G(i) subunit alpha-1 (Homo sapiens) (UniProt P63096); assay: qHTS Assay for Inhibitors of RGS12 GoLoco Motif Activity (Green Fluorophore) (AID 879);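 further: negative values mean loss of peptide binding seen as reduced polarization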
# Procedure, shortened: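 A drop in FITC polarization marked displacement of the FITC-tagged RGS12 GoLoco peptide (10 nM) from Gαi1 (50 nM). Compounds were incubated 10 min at room temperature in Tris pH 7.5 buffer containing 150 mM NaCl, 0.1 mM GDP and 0.05% NP40; unlabeled peptide titration served as control.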
# [14] = target: Cytochrome P450 2C9 (Homo sapiens) (UniProt P11712); assay: qHTS Assay for Inhibitors and Substrates of Cytochrome P450 2C9 (AID 883); further: nearly all actives have a fitted effect of over 60% in size; further: potency means the concentration at half of the fitted maximal effect
# Procedure, shortened: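 Human CYP2C9 (10nM) hydroxylated Luciferin-H (100uM, at its KM) to luciferin in 25mM KPO4. Compound was preincubated 10 min at 37C, then NADPH regeneration started a 60 min reaction at 37C. Luminescence was read after detection reagent, normalized to 57uM sulphaphenazole.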
# [15] = target: Cytochrome P450 3A4 (Homo sapiens) (UniProt P08684); assay: qHTS Assay for Activators of Cytochrome P450 3A4 (AID 885); further: nearly all actives have a fitted effect of over 65% in size
# Procedure, shortened: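 Luminescent readout of luciferin formed from 25 uM Luciferin-PPXE (KM level) by 20 nM CYP3A4 in 200 mM KPO4, with 60 min NADPH-driven reaction at room temperature after 10 min compound exposure. Ketoconazole (57 uM) defined 100% inhibition.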
# [16] = target: Cytochrome P450 2D6 (Homo sapiens) (UniProt P10635); assay: qHTS Assay for Inhibitors and Substrates of Cytochrome P450 2D6 (AID 891); further: nearly all actives have a fitted effect of over 60% in size; further: potency means the concentration at half of the fitted maximal effect
# Procedure, shortened: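 Luminescent read-out of luciferin formed by 5 nM human CYP2D6 demethylating 30 uM Luciferin-ME EGE (Km level) over 60 min at room temperature after NADPH regeneration addition. Data normalized to full inhibition by 1.43 uM quinidine.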
# [17] = Confirmation and Secondary Assay for Modulators of Hemoglobin Beta Chain Splicing at IVS2 654 locus (AID 910);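 further: per-well total GFP intensity by laser scanning cytometry after 2-day treatment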;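 further: potency means the concentration at half of the fitted maximal effect; potency of activators that raise GFP signal by restoring correct splicing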
# Procedure, shortened: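 HeLa cells stably carrying EGFP interrupted by mutant beta-globin IVS2-654 intron (CMV-driven) were treated with compound for 2 days at 37C; corrected splicing was scored as total peak GFP intensity per well (488 nm excitation, 500-520 nm emission).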
# [18] = qHTS Assay for Identification of Small Molecule Antagonists for NFkB Signaling Pathway (AID 895; active means well fitted inhibition curve with a large enough effect in the signal ratio, with a control signal flat, not every such curve was filed as active; the % refers to the signal ratio)
# Procedure, shortened: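 NFkB-bla ME-180 cervical carcinoma cells with beta-lactamase reporter under NFkB response element; compounds added, then TNF alpha at 10 pM final (EC50), 5 h at 37 C. LiveBLAzer substrate 2 h, room temperature; emission 460/530 nm at 405 nm excitation.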
# [19] = target: Cytochrome P450 2C19 (Homo sapiens) (UniProt P33261); assay: qHTS Assay for Inhibitors and Substrates of Cytochrome P450 2C19 (AID 899); further: nearly all actives have a fitted effect of over 60% in size; further: potency means the concentration at half of the fitted maximal effect
# Procedure, shortened: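 Human CYP2C19 (5nM) with Luciferin-H EGE at 10uM (its KM) in 50mM KPO4 was preincubated with compound for 10 min at 37C. NADPH regeneration started a 60 min 37C reaction. Luciferin was read by luminescence, normalized to 57uM ketoconazole.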
# [20] = qHTS Assay for Identification of Small Molecule Agonists for Hypoxia Response Element Signaling Pathway (AID 914; active means well fitted activation curve with a large enough effect in the signal ratio, with a control signal flat, not every such curve was filed as active; the % refers to the signal ratio); conditions: ME-180 (cervical carcinoma) HRE-bla reporter, beta-lactamase ratio, CoCl2, 17 h; stronger effect = higher value
# Procedure, shortened: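 Cells were plated overnight, pin-dosed with compound in a titration series, co-stimulated with EC50 CoCl2 and incubated 17 hours at 37 degrees Celsius. CCF4 substrate was then loaded, and AC50 values came from the 460nm/530nm ratio.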
# Cytochrome P450 2C19 (Homo sapiens), sequence (P33261 whole entry, looked up): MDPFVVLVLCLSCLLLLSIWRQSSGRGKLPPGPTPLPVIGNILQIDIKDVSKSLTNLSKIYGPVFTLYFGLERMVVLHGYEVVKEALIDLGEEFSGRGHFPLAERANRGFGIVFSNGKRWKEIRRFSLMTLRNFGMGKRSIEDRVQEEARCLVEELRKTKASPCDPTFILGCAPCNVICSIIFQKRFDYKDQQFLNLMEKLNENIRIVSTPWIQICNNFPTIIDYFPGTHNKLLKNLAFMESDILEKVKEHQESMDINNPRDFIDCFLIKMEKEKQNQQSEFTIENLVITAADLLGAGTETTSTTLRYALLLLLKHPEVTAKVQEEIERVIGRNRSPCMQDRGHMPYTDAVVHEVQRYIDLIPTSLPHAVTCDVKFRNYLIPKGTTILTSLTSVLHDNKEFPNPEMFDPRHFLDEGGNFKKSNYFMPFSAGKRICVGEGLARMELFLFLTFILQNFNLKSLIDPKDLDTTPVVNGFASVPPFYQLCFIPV
# Cytochrome P450 3A4 (Homo sapiens), sequence (P08684 whole entry, looked up): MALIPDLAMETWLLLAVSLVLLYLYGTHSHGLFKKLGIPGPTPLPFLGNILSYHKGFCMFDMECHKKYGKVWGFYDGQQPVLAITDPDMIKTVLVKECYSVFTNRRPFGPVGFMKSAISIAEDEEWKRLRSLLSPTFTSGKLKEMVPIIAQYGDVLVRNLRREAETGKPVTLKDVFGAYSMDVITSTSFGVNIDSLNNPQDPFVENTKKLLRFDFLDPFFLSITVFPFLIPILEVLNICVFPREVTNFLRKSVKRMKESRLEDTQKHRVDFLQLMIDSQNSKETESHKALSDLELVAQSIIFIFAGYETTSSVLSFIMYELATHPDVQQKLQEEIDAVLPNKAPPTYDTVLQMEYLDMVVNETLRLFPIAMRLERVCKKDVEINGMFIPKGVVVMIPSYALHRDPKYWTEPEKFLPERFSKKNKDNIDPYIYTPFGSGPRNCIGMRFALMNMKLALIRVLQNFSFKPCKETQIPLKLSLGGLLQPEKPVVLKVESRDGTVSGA
# Cytochrome P450 2C9 (Homo sapiens), sequence (P11712 whole entry, looked up): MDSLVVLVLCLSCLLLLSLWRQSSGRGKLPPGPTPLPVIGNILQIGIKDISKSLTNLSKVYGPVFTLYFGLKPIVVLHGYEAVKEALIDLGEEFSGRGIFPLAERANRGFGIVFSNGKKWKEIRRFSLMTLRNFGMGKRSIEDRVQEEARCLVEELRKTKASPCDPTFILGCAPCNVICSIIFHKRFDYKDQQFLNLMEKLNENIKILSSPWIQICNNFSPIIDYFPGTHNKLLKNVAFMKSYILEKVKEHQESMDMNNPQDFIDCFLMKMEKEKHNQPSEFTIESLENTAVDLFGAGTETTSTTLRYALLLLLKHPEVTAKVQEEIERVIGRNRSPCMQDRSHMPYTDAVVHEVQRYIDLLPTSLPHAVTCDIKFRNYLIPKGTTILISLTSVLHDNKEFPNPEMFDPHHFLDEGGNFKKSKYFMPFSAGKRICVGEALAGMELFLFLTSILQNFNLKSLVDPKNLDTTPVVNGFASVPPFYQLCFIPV
# Guanine nucleotide-binding protein G(i) subunit alpha-1 (Homo sapiens), sequence (P63096 whole entry, looked up): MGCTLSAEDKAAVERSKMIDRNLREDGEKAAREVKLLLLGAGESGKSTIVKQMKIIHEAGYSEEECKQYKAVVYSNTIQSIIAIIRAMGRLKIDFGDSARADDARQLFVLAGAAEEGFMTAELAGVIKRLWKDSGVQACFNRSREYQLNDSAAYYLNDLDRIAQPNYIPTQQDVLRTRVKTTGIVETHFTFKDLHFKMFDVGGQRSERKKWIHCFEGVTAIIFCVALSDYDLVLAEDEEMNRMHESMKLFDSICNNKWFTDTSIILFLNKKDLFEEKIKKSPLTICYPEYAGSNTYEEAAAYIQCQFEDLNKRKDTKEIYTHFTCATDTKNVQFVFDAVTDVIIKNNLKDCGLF
# Cytochrome P450 2D6 (Homo sapiens), sequence (P10635 whole entry, looked up): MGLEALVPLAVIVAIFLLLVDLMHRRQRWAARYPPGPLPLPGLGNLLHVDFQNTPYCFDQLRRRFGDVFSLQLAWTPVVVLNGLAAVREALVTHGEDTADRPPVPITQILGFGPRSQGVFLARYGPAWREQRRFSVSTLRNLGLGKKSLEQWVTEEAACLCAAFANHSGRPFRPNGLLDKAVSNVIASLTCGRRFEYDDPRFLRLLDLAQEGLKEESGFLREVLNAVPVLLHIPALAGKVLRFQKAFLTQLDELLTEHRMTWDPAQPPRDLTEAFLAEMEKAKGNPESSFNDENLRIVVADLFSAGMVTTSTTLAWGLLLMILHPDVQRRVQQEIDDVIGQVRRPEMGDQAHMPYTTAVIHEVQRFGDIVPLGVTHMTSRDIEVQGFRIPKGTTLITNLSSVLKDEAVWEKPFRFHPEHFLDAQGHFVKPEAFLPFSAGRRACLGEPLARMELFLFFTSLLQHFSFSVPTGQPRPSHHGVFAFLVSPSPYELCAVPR
smiles,measurement,setting,value
CCCCC(CC)COC(=O)C(C#N)=C(c1ccccc1)c1ccccc1 (configuration not stated),outcome,[1],inactive
same,Potency,[2],inactive
same,outcome,[3],inactive
same,outcome,[4],inactive
same,outcome,[5],inactive
same,outcome,[6],inactive
same,outcome,[7],inactive
same,outcome,[8],inactive
same,caspase-3 activation,[9],2.23% (inactive)
same,outcome,[10],inactive
same,outcome,[11],inactive
same,Potency,[12],inactive
CC1(C)C(=O)N(CCN2CCC(C(=O)c3ccc(F)cc3)CC2)c2ccccc21,outcome,[13],inactive
same,Potency,[14],inactive
same,outcome,[15],inactive
same,Potency,[16],1.26 µM (active)
COC(=O)[C@H](Cc1ccccc1)NC(=O)[C@@H](N)CC(=O)O (H-Asp-Phe-OMe),outcome,[1],inactive
same,Potency,[2],inactive
same,outcome,[3],inactive
same,outcome,[4],inactive
same,outcome,[5],inactive
same,outcome,[6],inactive
same,outcome,[7],inactive
same,outcome,[8],inactive
same,caspase-3 activation,[9],1.4% (inactive)
same,outcome,[10],inactive
same,outcome,[11],inactive
same,Potency,[12],inactive
Cc1ccc(C)c(OCCCC(C)(C)C(=O)O)c1,outcome,[1],inactive
same,Potency,[2],inactive
same,outcome,[3],inactive
same,outcome,[4],inactive
same,outcome,[5],inactive
same,outcome,[6],inactive
same,outcome,[7],inactive
same,outcome,[8],inactive
same,caspase-3 activation,[9],-2.65% (inactive)
same,outcome,[10],inactive
same,outcome,[11],inactive
same,Potency,[14],6.31 µM (active)
same,Potency,[12],inactive
same,Potency,[17],inactive
O=C1NC(=O)C(c2ccccc2[N+](=O)[O-])=C1Nc1ccc(O)c(Cl)c1,outcome,[13],inactive
same,outcome,[15],inactive
same,Potency,[16],inactive
CS(=O)(=O)OCCCCOS(C)(=O)=O,outcome,[1],inactive
same,Potency,[2],inactive
same,outcome,[3],inactive
same,outcome,[4],inactive
same,outcome,[5],inactive
same,outcome,[6],inactive
same,outcome,[7],inactive
same,outcome,[8],inactive
same,caspase-3 activation,[9],-0.303% (inactive) and 2.3% (inactive)
same,outcome,[10],inactive
same,outcome,[11],inactive
same,Potency,[12],inactive
same,Potency,[17],inactive
O=c1c(O)c(-c2cc(O)c(O)c(O)c2)oc2cc(O)cc(O)c12,outcome,[13],inactive
same,outcome,[15],inactive
same,Potency,[16],inactive
CN(C)CCc1c[nH]c2ccc(Cn3cncn3)cc12,Potency,[12],inactive
same,Potency,[17],inactive
O=C(NC(Cc1cc(=O)[nH]c2ccccc12)C(=O)O)c1ccc(Cl)cc1 (configuration not stated),Potency,[12],inactive
same,Potency,[17],inactive
CN1CCC(=C2c3ccccc3CCc3sccc32)CC1,Potency,[16],1.26 µM (active)
same,Potency,[17],inactive
O=c1ccc2ccc(O)c(O)c2o1,outcome,[13],inactive
same,Potency,[18],inactive
O=C1c2ccccc2-c2n[nH]c3cccc1c23,Potency,[14],inactive
same,Potency,[12],3.98 µM (active)
same,outcome,[15],inactive
same,Potency,[16],inactive and 398 nM (active)
same,Potency,[19],inactive
Cc1ncc([N+](=O)[O-])n1CC(C)O (configuration not stated),Potency,[12],inactive
same,Potency,[17],inactive
Cc1c(OCC(F)(F)F)ccnc1CS(=O)c1nc2ccccc2[nH]1 (configuration not stated),outcome,[13],inactive
same,outcome,[15],inactive
same,Potency,[19],1.26 µM (active)
same,Potency,[17],inactive
CCCOc1ccc2nc(NC(=O)OC)[nH]c2c1,Potency,[12],inactive
same,Potency,[17],inactive
Nc1nc(Cl)nc2c1ncn2[C@H]1C[C@H](O)[C@@H](CO)O1,Potency,[12],inactive
same,Potency,[17],inactive
CCOC(=O)C1=C(O)C(=O)N(Cc2ccccc2)C1,Potency,[14],3.98 µM (active)
same,outcome,[15],inactive
CCN(CCO)CCCC(C)Nc1ccnc2cc(Cl)ccc12 (configuration not stated),Potency,[17],inactive
O=C(O)c1cn(-c2ccc(F)cc2)c2cc(N3CCNCC3)c(F)cc2c1=O,Potency,[12],inactive
same,Potency,[17],inactive
NNc1nncc2ccccc12,outcome,[13],inactive
same,outcome,[15],inactive
same,Potency,[18],inactive
same,Potency,[17],inactive
O=c1oc2cc(O)ccc2s1,Potency,[12],inactive
same,Potency,[17],inactive
Cc1cc2cc3c(C)cc(=O)oc3c(C)c2o1,Potency,[12],3.98 µM (active)
same,outcome,[15],inactive
same,Potency,[17],inactive
CN1C(C(=O)Nc2ccccn2)=C(O)c2sccc2S1(=O)=O,Potency,[12],inactive
same,Potency,[17],inactive
same,activation,[20],-9.7% (inactive)
Nc1cc(C(Cl)=C(Cl)Cl)c(S(N)(=O)=O)cc1S(N)(=O)=O,Potency,[17],inactive
S=c1nc[nH]c2nc[nH]c12,Potency,[12],inactive
same,Potency,[17],3.16 µM (active)
Cc1cccc(CN2CCN(C(c3ccccc3)c3ccc(Cl)cc3)CC2)c1 (configuration not stated),outcome,[15],inactive
same,Potency,[17],inactive
C[C@@H](N)C1CCC(C(=O)Nc2ccncc2)CC1 (some centres not stated),Potency,[12],15.8 µM (active)
same,outcome,[15],inactive
O=C1c2c(O)cc(O)cc2OC(c2ccc(O)c(O)c2)C1O (configuration not stated),outcome,[15],inactive
Cc1cc(=O)oc2cc(O)ccc12,Potency,[14],inactive
Cc1cc(C2CCCCC2)n(O)c(=O)c1,Potency,[12],inactive
same,Potency,[17],inactive
O=C(O)c1cc(=O)c2c(OCC(O)COc3cccc4oc(C(=O)O)cc(=O)c34)cccc2o1,Potency,[12],inactive
same,Potency,[17],inactive
Cc1ccc(S(=O)(=O)NC(=O)NN2CC3CCCC3C2)cc1 (configuration not stated),Potency,[12],inactive
same,Potency,[17],inactive
O=C(c1ccccc1)c1ccc2n1CCC2C(=O)O (configuration not stated),Potency,[12],inactive
same,Potency,[17],inactive
COC(=O)C1=C(C)NC(C)=C(C(=O)OC(C)C)C1c1cccc2nonc12 (configuration not stated),outcome,[15],inactive
CC1(C)NC(=O)N(c2ccc([N+](=O)[O-])c(C(F)(F)F)c2)C1=O,outcome,[13],inactive
same,outcome,[15],inactive
same,Potency,[16],inactive
same,Potency,[19],7.94 µM (active) and 126 nM (active) and 251 nM (active)
same,Potency,[17],inactive
COc1ccc2cc([C@H](C)C(=O)O)ccc2c1,outcome,[13],inactive
same,Potency,[18],inactive
CC1Cc2ccccc2N1NC(=O)c1ccc(Cl)c(S(N)(=O)=O)c1 (configuration not stated),Potency,[12],inactive
same,Potency,[17],inactive
Cc1cc2c(s1)Nc1ccccc1N=C2N1CCN(C)CC1,Potency,[12],inactive
same,Potency,[17],inactive
O=C(NCCO[N+](=O)[O-])c1cccnc1,Potency,[14],2 µM (active)
same,Potency,[19],3.98 µM (active)
